According to ChEMBL document CHEMBL1157539, “Thousands of chemical starting points for antimalarial lead identification” (Nature, 2010):

Assays:
Assay type in all cases: functional
Plasmodium falciparum [1] = test: GSK_TCMDC: Inhibition of Plasmodium falciparum 3D7 in whole red blood cells, using parasite LDH activity as an index of growth. Test compounds present at 2uM
Plasmodium falciparum [2] = test: GSK_TCMDC: Inhibition of Plasmodium falciparum Dd2 in whole red blood cells, using parasite LDH activity as an index of growth. Test compounds present at 2uM
HepG2 = test: GSK_TCMDC: Percent inhibition of human HepG2 cell line. Test compounds present at 10uM.

Compound	Inhibition (Plasmodium falciparum [1]) [%]	Inhibition (Plasmodium falciparum [2]) [%]	Inhibition (HepG2) [%]
O=C(NCc1cccs1)[C@H](Cc1ccccc1)Nc1ccnc(NCC2CCCCC2)n1.O=C(O)C(F)(F)F	83	67	5
CCn1c(-c2nonc2N)nc2c(-c3cccc(NC(=O)Nc4ccc(Cl)cc4)c3)ncc(OCCCN)c21.O=C(O)C(F)(F)F	96	72	26
COCc1nc(N)nc(N)c1-c1ccc(Cl)c(Cl)c1	84	1	4
COc1cc2nc(-c3ccc(Br)cc3)cc(N)c2cc1OC	98	69	90
Cl.Oc1ccc(Cc2ccccc2)cc1CNC1CCCCC1	96	98	30
CCN(CC)CCNC(=O)c1ccc(NC(=O)c2cn(-c3ccccc3)nc2-c2cccs2)cc1	100	94	30
COc1cccc2c(NN=Cc3cccc(Cl)c3)cc(C)nc12	100	75	3
O=C(/C=C/c1ccccc1Cl)Nc1ccc(Br)c(OCCN2CCCCC2)c1.O=C(O)C(=O)O	99	25	11
